Source: PubChem BioAssay
Hits are enriched below; roughly 5.2% of the tested compounds scored in any of these assays.
Sfp PPTase inh = Sfp phosphopantetheinyl transferase inhibition. Potency, µM, inactives show largest response in the series, negative = inhibition, hits mostly inhibitors. Biochemical Sfp PPTase activity, qHTS. 310,000 tested, 3.5% active. Q9F4F7;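 further: the enzyme is Sfp with the accession as filed and its product quenches rhodamine fluorescence; 0% = enzyme reaction without inhibitor and -100% = no enzyme wells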
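Fluorescence-quenching assay: 15 nM Sfp-PPTase preincubated 15 min at room temperature with compound, then 5 uM rhodamine-CoA and 12.5 uM BHQ-2-labelled YbbR peptide added. Fluorescence (ex 525/em 598 nm) read at start and after 30 min; difference gives rate.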
PLK1 PBD block = blocks phosphopeptide binding to human PLK1 polo-box domain. P53350. 360,000 tested, 2.8% active. Potency, µM, for inactives: max response, negative = inhibition, most hits filed as inhibitors. Plk1 PBD binding of FITC phosphopeptide, fluorescence polarization; further: series mostly up to about 57 µM; nearly all actives have a fitted effect of over 65% in size
Target sequence (P53350 whole entry, looked up, the tested form may be a part): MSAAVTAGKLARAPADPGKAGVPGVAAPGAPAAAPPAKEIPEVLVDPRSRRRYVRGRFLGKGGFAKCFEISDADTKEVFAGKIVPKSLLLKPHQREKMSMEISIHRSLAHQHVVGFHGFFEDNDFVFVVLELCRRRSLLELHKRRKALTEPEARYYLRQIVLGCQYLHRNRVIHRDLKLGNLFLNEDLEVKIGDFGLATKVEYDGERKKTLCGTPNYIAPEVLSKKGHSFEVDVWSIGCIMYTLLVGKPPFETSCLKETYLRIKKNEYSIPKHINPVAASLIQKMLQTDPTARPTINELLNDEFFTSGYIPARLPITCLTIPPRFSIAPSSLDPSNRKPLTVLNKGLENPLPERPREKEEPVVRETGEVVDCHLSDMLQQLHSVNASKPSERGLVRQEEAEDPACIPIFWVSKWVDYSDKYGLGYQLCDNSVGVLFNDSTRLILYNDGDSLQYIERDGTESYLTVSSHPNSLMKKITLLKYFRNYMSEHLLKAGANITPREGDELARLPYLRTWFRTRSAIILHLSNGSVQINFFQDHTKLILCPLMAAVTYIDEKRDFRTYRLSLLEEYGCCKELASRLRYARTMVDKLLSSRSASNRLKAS
TrxR1 substrate = substrates of rat thioredoxin reductase 1 | O89049 | purified TrxR1 substrate turnover, NADPH consumption readout | Potency, µM (doses to about 114 µM), for inactives: top-dose activity change, negative = substrate turnover | 390,000 tested, 0.01% active | AID 588456; further: nearly all actives have a fitted effect of over 50% in size
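Rat TrxR1, dispensed at 90 nM, was prereduced with 400 uM NADPH (final) for 5 min at ~22 deg C, then incubated with compound 15 min before 400 uM selenite. A first-read NADPH fluorescence drop versus no-compound background flagged substrates.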
TrxR1 inh = rat TrxR1 inhibition | recombinant rTrxR1, NADPH fluorescence consumption, selenite substrate | Potency, µM (doses to about 114 µM), for the others: at the highest dose activity change, negative = inhibition, hits mostly inhibitors | AID 588453 | 390,000 tested, 1% active | O89049; further: nearly all actives have a fitted effect of over 65% in size
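Rat TrxR1 (90 nM in the dispensed reagent) was pre-reduced with 400 uM NADPH for 5 min at room temperature, then incubated with compound for 15 min. After 400 uM selenite was added, NADPH fluorescence (Ex 340/Em 450 nm) was followed for 8 min.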
mIDH1 inhibitor = blocks human mutant IDH1 R132H enzyme | O75874 | IDH1-R132H enzyme, NADPH consumption, diaphorase/resazurin fluorescence | Potency, µM (series often up to 76.6 µM), for the others: top-dose activity change, negative = inhibition, most hits filed as inhibitors | 390,000 tested, 0.093% active | AID 602179; further: nearly all actives have a fitted effect of over 65% in size
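IDH1-R132H (0.5 ug/mL) preincubated 30 min with compound, then NADPH (0.016 mM) and alpha-KG (2 mM) added; 80 min at RT, pH 7.5. Remaining NADPH coupled via diaphorase/resazurin to fluorescence (540/590 nm); concentration-response curves normalized to no-enzyme control.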
VDR inhibitor = blocks the human vitamin D receptor. Potency, µM, for inactives: max response, negative = inhibition, usual class: inhibitors. VDR-SRC2-3 peptide fluorescence polarization, 2 h. P11473. 400,000 tested, 0.93% active
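Signal is fluorescence polarization, reporting how far test compounds block the interaction of VDR with the SRC2-3 coregulator peptide after a 2 h room-temperature incubation.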
* = called active by the depositor; u = inconclusive; x = no result shown; ! = a repeat was not active; [ ] = remark or other dose. The call rests on the fitted dose curve; in most records, active means well fitted curve in the direction sought with a large enough effect; inconclusive means small, poorly fitted or top-dose-only effect, or another doubt; inactive means no such curve, though single readings can be large; an effect the other way counts as inactive or inconclusive. Unless noted, on the % scale 0 is the no-effect control and ±100 the full control effect; potency means the concentration at half of the fitted maximal effect.

SMILES	Sfp PPTase inh	PLK1 PBD block	TrxR1 substrate	TrxR1 inh	mIDH1 inhibitor	VDR inhibitor
Cc1cc(C)cc(Nc2ccc([N+](=O)[O-])nc2[N+](=O)[O-])c1	8%	-3%	4%	-3%	0%	-8%
COc1ccc(-c2nc(CS(=O)CC(=O)NC3CCCCC3)c(C)o2)cc1OC (stereo not drawn)	-3%	-13%	8%	50µM*	0%	-10%
CC(=O)N(C1=C(N2CCOCC2)C(=O)c2ccccc2C1=O)c1ccc(C(=O)O)cc1	-12%	u	-4%	7.9µM*	13%	-15%
CSCC[C@H](NC(=O)[C@H](CC(C)C)NC(=O)CNC(=O)[C@H](Cc1ccccc1)NC(=O)[C@H](Cc1ccccc1)NC(=O)[C@H](CCC(N)=O)NC(=O)[C@H](CCC(N)=O)NC(=O)[C@@H]1CCCN1C(=O)[C@H](CCCCN)NC(=O)[C@@H]1CCCN1C(=O)[C@@H](N)CCCN=C(N)N)C(N)=O	-15%	x	x	x	x	-6%
Cc1noc(C)c1-c1nccc(N(C)Cc2ccco2)n1	u	x	x	x	x	45µM*
Cc1ccc(CSc2nc(=O)c3c(n2C)NC(=O)CC3c2ccc(OC(C)C)cc2)cc1 (stereo not drawn)	x	x	2%	-6%	-1%	2%
COc1nccnc1NS(=O)(=O)c1ccc(NC(=S)NC(=O)c2cccc(F)c2)cc1	3%	-22%	-8%	u	9%	-22%
COC(=O)C(NC(=O)CNS(=O)(=O)c1ccc(Br)cc1)c1ccccc1 (stereo not drawn)	-10%	27µM*	7%[57.1 µM]	31%[57.1 µM]	8%	0%
CC(=O)Nc1ccc(S(=O)(=O)O)c2cc(S(=O)(=O)O)c(N=Nc3ccc(N=Nc4ccc(S(=O)(=O)O)cc4)c4ccc(S(=O)(=O)O)cc34)c(O)c12	x	x	-17%	-21%	x	x
Cc1ccc2oc(=O)c3cc(C(=O)NCCCOC(C)C)sc3c2c1	x	x	15%	28%	-2%	-2%
CC(C)(C)OC(=O)N[C@@H](Cc1ccccc1)c1nnc(S(=O)(=O)Cc2cccc(F)c2)o1	7.9µM*	6µM*	-9%	0.63µM*	2%	11µM*
CN(C)c1ncnc2ccc(-c3ccccc3C#N)cc12	3%	x	x	x	x	4%
Cc1ccc(S(=O)(=O)N2[C@@H](c3ccc(F)cc3)C(C(=O)O)=CC[C@H]2c2ccc(C(C)C)cc2)cc1	x	u	5%[57.1 µM]	4%[57.1 µM]	-4%	-13%
O=C(Cn1cc(SCc2cccc(Cl)c2)c2ccccc21)N1CCCCCC1	x	x	-2%	22%	5%	11%
COc1ccc(C(=O)N2CCC3(CCCN(c4cccc(-c5ccccc5)c4)C3)CC2)cc1	u	x	x	x	x	-20%
CNc1cc(F)nc(F)n1	0%	9.5µM*	-2%	16%	21%	-29%
Cc1oc(-c2ccccc2)nc1CS(=O)CC(=O)N1CCc2ccccc2C1 (stereo not drawn)	50µM*	u	3%	20µM*	20%	-19%
COc1cccc(-n2nnnc2SCC(=O)Nc2ccccc2OC)c1	22%	-1%	-3%	12%	1%	3%
Cn1c(=O)[nH]c(=O)c2c1nc(NN)n2CCOc1ccccc1	25µM*	-3%	10%[57.1 µM]	1%[57.1 µM]	4%	-1%
CCc1cc(C(=O)N2CCc3c([nH]c4ccccc34)C2c2ccc(OC)cc2F)no1 (stereo not drawn)	-26%	24µM*	2%[57.1 µM]	29%[57.1 µM]	-16%	-16%
CC(C)CCN1C(=O)c2ccccc2CC1(C)C(=O)NC1CCCCC1 (stereo not drawn)	x	x	1%	17%	x	-9%
Cc1oc2c(C)c3oc(=O)c(CC(=O)N4CCCCC4)c(C)c3cc2c1C	x	x	0%	6%	-9%	-3%
Cc1cccc(Nc2nc(-c3c(C)nc4ccccn34)cs2)c1	50µM*	-2%	16%[57.1 µM]	7%	-2%	-9%
CCCCNC(=O)CSc1nnc(Cc2ccc(Cl)c(Cl)c2)c(=O)[nH]1	19%	u	-4%	13%	-6%	7%
Cc1ccc(-c2csc(NC(=O)c3ccc(-c4ccccc4)cc3)n2)o1	22µM*	-23%	3%	u	2%	-24%
SMILES	Sfp PPTase inh	PLK1 PBD block	TrxR1 substrate	TrxR1 inh	mIDH1 inhibitor	VDR inhibitor
Cc1occc1C(=O)Nc1sc2c(c1C(N)=O)CCCCC2	25µM*	u	5%	-7%	0%	-19%
CN1CCN(c2cc(=O)n(C3CCCCC3)c(=O)[nH]2)CC1	18%	-10%	4%[57.1 µM]	25µM*	-1%	-3%
c1ccc(CNc2nc(-c3ccc4c(c3)OCO4)nc3ccccc23)cc1	4%	x	x	x	x	45µM*
O=[N+]([O-])c1ccc(N2CCCCC2)s1	50µM*	u	-26%	u	-12%	-17%
O=c1ccccn1Cc1c(F)cccc1Cl	14%	3.4µM*	-11%	u	7%	-21%
Cc1cc(C)nc(N2N=C(C(C)(C)C)CC2=O)n1	-10%	-4%	10%	40µM*	9%	-14%
Nc1nnc(SCC(=O)c2ccc([N+](=O)[O-])cc2)s1	4%	-16%	1%[11.4 µM]	u	-3%	5%
CC1=C(C(=O)O)N2C(=O)[C@@H](NC(=O)[C@H](N)c3ccc(O)cc3)[C@H]2SC1	x	-1%	5%	11%	4%	-5%
O=[N+]([O-])c1ccccc1N=Nc1ccc(O)cc1O	x	-5%	-12%[57.1 µM]	4%[57.1 µM]	5%	-12%
Cc1ccc(C(=O)COC(=O)COc2ccccc2[N+](=O)[O-])s1	x	-7%	-6%	u	-3%	-19%
CC(=O)Nc1ccc(SCC(=O)NC(=O)c2ccc(S(=O)(=O)N(C)C)cc2)cc1	x	11µM*	2%	64%	-1%	u
O=C(c1ccc(Br)cc1)N1CCN(Cc2ccccc2)CC1	8%	-4%	11%[57.1 µM]	6%[57.1 µM]	2%	1%
O=c1[nH]c(=S)n(-c2ccc(Br)cc2)c2ncccc12	x	-6%	3%	-1%	4%	-14%
N#Cc1c(-c2ccco2)cc(-c2ccc(F)cc2)nc1N	28µM*	u	74%[57.1 µM]	u	7%	-12%
CN(Cc1ccco1)c1ncnc2ccc(-c3ccccc3Cl)cc12	u	x	7%[57.1 µM]	-5%[57.1 µM]	x	50µM*!
O=C(COC(=O)CCC(=O)c1ccc(F)cc1)Nc1ccccc1	17%	-4%	-12%[57.1 µM]	19%[57.1 µM]	6%	-18%
